The text below walks through data of PubChem BioAssay (NCI).

The panel holds about 79,000 compounds, 15% with a hit somewhere; the sample as a whole holds those more often. Values without a mark were called inactive. Calls of active or inactive are those of the source. Rule as the data show it: active = growth inhibition above about 70%; inactive = the rest.

The nature of assay [1]: NCI Yeast Anticancer Drug Screen. Data for the rad50 strain (AID 155).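 Also: 0% = growth of vehicle-only cultures of the same strain.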 The note with it: S. cerevisiae rad50 strain growth inhibition; at 50.0 µM; active compounds read high. In a few lines: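 Vehicle-treated cultures provide the reference for the growth inhibition reported for compound-exposed, repair-deficient yeast.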
The nature of assay [2]: NCI Yeast Anticancer Drug Screen. Data for the mec2-1 strain (AID 157). To be noted: S. cerevisiae mec2-1 strain, at 50.0 µM, active compounds read high. In short, it runs like this:
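Each compound was tested on mec2-1 yeast, a strain altered in DNA damage repair or cell cycle control. Growth inhibition is reported relative to vehicle.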

The nature of assay [3]: NCI Yeast Anticancer Drug Screen. Data for the sgs1 mgt1 strain (AID 161).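 Also: 0% = growth of cultures given vehicle only.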 The note with it: S. cerevisiae sgs1 mgt1 strain, at 50.0 µM, active compounds read high. In short, it runs like this: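 Read-out: growth inhibition vs vehicle controls. Cells: mutant yeast strain deficient in DNA damage repair.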
Assay [4] can be described thus: NCI Yeast Anticancer Drug Screen. Data for the cln2 rad14 strain (AID 165).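 Also: 0% = growth equal to vehicle treated cultures.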 The note with it: S. cerevisiae cln2 rad14 strain, at 50.0 µM, active compounds read high. In short, it runs like this: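 Test compounds were added to cln2 rad14 yeast cultures; inhibition of growth was then determined by comparison with vehicle treatment.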
The nature of assay [5]: NCI Yeast Anticancer Drug Screen. Data for the bub3 strain (AID 167). The note with it: S. cerevisiae bub3 mutant strain, at 50.0 µM, active compounds read high. In short, it runs like this: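 Mutant yeast screening strain plus compound; vehicle-treated cultures serve as the 0% inhibition reference.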
The nature of assay [6]: NCI Yeast Anticancer Drug Screen. Data for the mlh1 rad18 strain (AID 175). The note with it: S. cerevisiae mlh1 rad18 strain growth inhibition; at 50.0 µM; active compounds read high. In short, it runs like this:
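Inhibition values reflect reduced growth of mutant yeast versus vehicle-treated controls following compound exposure; the mutations affect DNA damage repair.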

For the molecule `CCCN(CCC)CC(O)c1cccc2c1cc(Cl)c1ccccc12` (stereo unspecified), the growth inhibition was 99.6% (active) in assay [1]; 99.7% (active) in assay [2]; 99.8% (active) in assay [3]; 99% (active) in assay [4]; 91.3% (active) in assay [5]; 99.7% (active) in assay [6].

Regarding `CCN(CC)CCOc1ccccc1C(C)C`, the growth inhibition is 14.6% in assay [1]; 7.5% in assay [2]; 17.1% in assay [3]; 19.5% in assay [4]; 4% in assay [5]; 25.1% in assay [6].

Regarding `COc1cc(OC)c(NC(=O)CC2SC(N)=NC2=O)cc1Cl` (stereo unspecified), the growth inhibition in assay [1] is 9.75%; in assay [2] it was 6.85%; in assay [3], 20.2%; in assay [4], 11%; in assay [5], 25.4%; in assay [6] it was 20.6%.

In the case of `CC1CN=C(c2c(O)ccc3ccccc23)S1` (stereo unspecified), the growth inhibition in assay [1] is 42.9%; in assay [2] it was 31.5%; in assay [3] it was 79.8% (active); in assay [4] it was 26.8%; in assay [5] it was 34.4%; in assay [6], 61.3%.

In the case of `CCOC(=O)C(C(=O)/C=C\c1ccccc1)(C(c1ccccc1)c1ccccc1)C(c1ccccc1)c1ccccc1`, the growth inhibition in assay [1] was -9.7%; in assay [2], 14.7%; in assay [3], 5%; in assay [4] it was -38.5%; in assay [5] it was 2.9%; in assay [6], 2.1%.

With `NCCCN(CCCCN(CCCN)C(=O)OCc1ccccc1)C(=O)OCc1ccccc1`, the growth inhibition in assay [1] is 6.85%; in assay [2], -13.1%; in assay [3], -18.9%; in assay [4], 8.55%; in assay [5] it was 1.2%; in assay [6], -55.9%.

`COC(=O)CCC(=O)c1ccc(OC)cc1`: the growth inhibition in assay [1] is 4.7%; in assay [2], -6.5%; in assay [3], 3.35%; in assay [4], -0.95%; in assay [5], 10.2%; in assay [6], 2.45%.

With `CC(=O)OC1CN(c2ccccc2)CC(OC(C)=O)CN(c2ccccc2)C1` (stereo unspecified), the growth inhibition was 38.5% in assay [1]; 3.95% in assay [2]; 38% in assay [3]; -24.4% in assay [4]; 2.1% in assay [5]; 31.8% in assay [6].

Turning to `CN1C(=O)N/C(=C\c2ccc(S(=O)(=O)NN)cc2)C1=O`, the growth inhibition in assay [1] was 4.05%; in assay [2] it was 9.6%; in assay [3] it was 24.7%; in assay [4] it was 11.7%; in assay [5] it was -18.8%; in assay [6] it was 39.2%.

Turning to `O=[N+]([O-])c1cccc(-c2cc(-c3cccs3)cc(-c3ccccc3)n2)c1`, the growth inhibition is 6.7% in assay [1]; 3.95% in assay [2]; -1.95% in assay [3]; -1.4% in assay [4]; 2.85% in assay [5]; 4.95% in assay [6].

On to `O=C1OCC(Cc2ccc3c(c2)OCO3)[C@H]1Cc1ccc(O)cc1` (stereo partly specified), for which the growth inhibition in assay [1] is 1.45%; in assay [2], -18%; in assay [3] it was 17.6%; in assay [4] it was 21.9%; in assay [5] it was 19.3%; in assay [6], -5.9%.

`CCCC(CCC)(C(=O)OCC)C(=O)OCC`: the growth inhibition in assay [1] was 1.45%; in assay [2], 6.15%; in assay [3], -1.3%; in assay [4], -15.4%; in assay [5] it was -4.25%; in assay [6] it was 0.65%.

As to `CC(C)(O)C#Cc1ccccc1`, the growth inhibition in assay [1] was -0.85%; in assay [2], -8.2%; in assay [3] it was -0.95%; in assay [4] it was -24.8%; in assay [5], -9.5%; in assay [6], 11.1%.

With `CC1CCC(C(C)C)C2(C1)OC(CCl)CS2` (stereo unspecified), the growth inhibition is -0.35% in assay [1]; 14.7% in assay [2]; 7.8% in assay [3]; -18.1% in assay [4]; 26.9% in assay [5]; 1.95% in assay [6].

As for `O=[N+]([O-])c1cc(Br)cc2c1nc(NCCO)c1ccccc12`, the growth inhibition in assay [1] was 90.8% (active); in assay [2] it was 79.5% (active); in assay [3], 96.8% (active); in assay [4], 88.2% (active); in assay [5] it was 86.8% (active); in assay [6] it was 97% (active).

Turning to `O=S(=O)(c1ccccc1)C1CCCC1`, the growth inhibition in assay [1] was -12.2%; in assay [2] it was 8.9%; in assay [3], -1.85%; in assay [4], -11.8%; in assay [5] it was -6.7%; in assay [6], -2.9%.

As to `CC(=O)Nc1cccc(NC(C)=O)c1`, the growth inhibition was 0.4% in assay [1]; 4.55% in assay [2]; 5.1% in assay [3]; -17.9% in assay [4]; -1.05% in assay [5]; 11.2% in assay [6].

On to `CSc1ccc(C2OC(=O)c3ccccc32)c2ccccc12` (stereo unspecified), for which the growth inhibition in assay [1] was 20.4%; in assay [2] it was -11.6%; in assay [3], 21.2%; in assay [4] it was 8.25%; in assay [5], -14.8%; in assay [6], 5.1%.

Consider `O=C1Cc2c([nH]c3ccc(Cl)cc23)-c2ccccc2N1`, for which the growth inhibition in assay [1] was 5.55%; in assay [2] it was 2.1%; in assay [3] it was -50.9%; in assay [4] it was 13.8%; in assay [5], -7.9%; in assay [6], 17.1%.

Turning to `OCCC(CO)Cc1ccc2c(c1)OCO2` (stereo unspecified), the growth inhibition was -26.7% in assay [1]; 2.75% in assay [2]; 9.3% in assay [3]; 10.4% in assay [4]; -14.2% in assay [5]; -36.3% in assay [6].

For `CCCN(N)CCC`, the growth inhibition in assay [1] was -8.15%; in assay [2], -16.6%; in assay [3] it was -7.8%; in assay [4], -45.2%; in assay [5], 0.25%; in assay [6], -1.6%.
